# Screening data from PubChem.
# The sample as a whole holds a higher share of hits than the screen did.
# RT RNaseH block: HIV-1 RT RNase H inhibitors, primary screen, biochemical, fluorescence; Gag-Pol polyprotein (Human immunodeficiency virus type 1 group M subtype B (isolate …; RT-RNase H RNA/DNA duplex cleavage; inhibition, % at 10 µM; 65,000 compounds, 1.9% hits; AID 565, 2006; in the data active means inhibition above about 50%
# RmlC RmlD mix: RmlC and RmlD coupled enzyme inhibitors, primary screen, biochemical, 384-well, compound mixtures, retest | RmlC/RmlD coupled enzyme inhibition, 384-well mixture HTS | inhibition, % at 5.5 µM | 110,000 compounds, 0.39% hits | AID 1532, 2009; in the data active means inhibition above about 30%, passing the limit was not always enough
# * marks the source's active call; other numbers are inactive results; / = no result shown; + = active, no number.
SMILES,RT RNaseH block,RmlC RmlD mix
Cc1cc(NC(=O)CSc2ncnc3sc4c(c23)CCC(C)C4)no1 (stereo unspecified),84.1*,/
Cc1cc(NCCN2CCOCC2)n2nc(C)c(-c3ccccc3)c2n1,-0.3,29.7
CCOc1ccccc1C(=O)N1CCCCC1C (stereo unspecified),-7.1,-7.7
COc1ccc(-c2nnc(SCC(=O)c3cc(C)n(Cc4cccs4)c3C)o2)cc1,57.6*,-5.8
Cc1c(C(=O)NC2=NCCS2)oc2ccccc12,-17.4,7.9
Cc1cccn2c(=O)c3cc(C(=O)NC(C)C)c(=N)n(Cc4ccncc4)c3nc12,-11.0,/
CCn1c(-c2c[nH]c3ccccc23)n[nH]c1=S,-20.8,2.4
CCn1c(=O)cc(SCC(=O)NCCN2CCN(Cc3ccccc3)CC2)c2ccccc21,0.0,4.4
O=C(CSc1nnc(-c2ccc(Cl)cc2)o1)N1CCN(c2ccccc2)CC1,50.0*,/
Nc1ccccc1CNc1nc(NCCO)nc2c1ncn2CCN1CCOCC1,/,9.4
Cc1cccn2c(=O)c3cc(C(=O)NCC4CCCO4)c(=N)n(Cc4cccnc4)c3nc12 (stereo unspecified),-1.7,36.6*
COC(=O)c1sc(=S)sc1C(=O)OC,52.4*,-1.3
CCOC(=O)c1[nH]c2ccccc2c1NC(=O)Nc1ccc(OC)cc1,/,4.3
CCOC(=O)Cc1cc(=O)[nH]c(/N=C(/NC(=O)c2ccccc2)Nc2ccccc2C(F)(F)F)n1,/,1.2
CCc1ccc(N2CSC3=C(C#N)C(c4cccs4)CC(=O)N3C2)cc1 (stereo unspecified),54.2*,9.2
CCC(NC(=O)OC(C)(C)C)C(=O)Oc1ccc2c3c(c(=O)oc2c1)CCC3 (stereo unspecified),-3.7,+
Cc1ccc(C2CC(C(F)(F)F)n3nc(C(=O)NCC4CCCO4)cc3N2)cc1 (stereo unspecified),7.3,-8.8
c1coc(-c2nnc3sc(Cc4cccs4)nn23)c1,50.1*,24.6
CCOc1ccc2nc(NS(C)(=O)=O)sc2c1,55.0*,0.8
Cc1cc(C)cc(N(CC(=O)N2CCn3c2nc2ccccc23)S(=O)(=O)c2c(C)noc2C)c1,3.9,-44.4
Cc1cc(NC(=O)c2ccc(S(=O)(=O)N3CCCC3)cc2)nc2c1c(=O)oc1ccccc12,72.0*,12.3
Cn1c(C(=O)N2CCN(C(=O)c3ccco3)CC2)cc2c(=O)n3ccccc3nc21,-0.6,96.4*
CN1C(=S)SC(C)(NO)C1(C)C (stereo unspecified),50.9*,-8.9
Cc1cc2c(s1)CCCCC(=O)N2,-13.1,-6.4
COc1ccc(CC(=O)Nc2cc(C)c3c(=O)oc4ccccc4c3n2)cc1,8.3,6.8
SMILES,RT RNaseH block,RmlC RmlD mix
COC(=O)Cc1cc(=O)[nH]c(/N=C(/NC(=O)c2ccccc2)Nc2ccccc2C)n1,53.3*,/
COc1ccc(Cc2nnc(NC(=O)Cc3cccs3)s2)cc1OC,79.8*,-0.1
O=C(COc1ccc(Cl)cc1)Nc1ccc2oc(-c3ccncc3)nc2c1,-1.2,11.8
CC#C[C@]1(O)CC[C@H]2[C@@H]3CCC4=CC(=O)CCC4=C3[C@@H](c3ccc(N(C)C)cc3)C[C@@]21C,/,1.0
COC(=O)c1cc(=O)n(CCc2ccc(OC)c(OC)c2)c(=Nc2ccc(F)c(Cl)c2)s1,/,5.2
COCCNc1cc(C)nc2c3c(C)cc(C)nc3nn12,-8.6,58.1*
COc1cc(-c2ccc3oc(-c4ccsc4)c(C#CC4(O)CCCCC4)c3c2)cc(OC)c1OC,/,-31.3
CCC(C)(C)n1nnnc1C(c1ccc2ncccc2c1)N1CCN2CCCC2C1 (stereo unspecified),1.0,7.7
COc1ccc(CCC(=O)Nc2ccc(-c3noc(-c4ccc(OC)c(OC)c4)n3)cc2)cc1,60.6*,31.0
N=c1c(C(=O)NCC2CCCO2)cc2c(=O)n3ccccc3nc2n1Cc1cccnc1 (stereo unspecified),2.7,45.3
CC1CCN(c2nc3c(c(=O)[nH]c(=O)n3C)n2CCSc2ncccn2)CC1,-3.7,/
CCN(CCCNC(=O)C1CCC(=O)N1C(C)C)c1cccc(C)c1 (stereo unspecified),/,-9.2
O=C(Nc1ccccn1)C(NS(=O)(=O)c1cccc2nsnc12)c1ccccc1 (stereo unspecified),21.9,-8.2
O=C(CSc1nc2c(c(=O)[nH]1)CCCC2)Nc1ccc(Cl)cc1F,-11.6,15.1
CCOC(=O)Nc1nnc(-c2ccc(OC)c(OC)c2)s1,1.5,31.3*
CCOc1cc(CC(=O)N[C@@H](CC(C)C)c2ccccc2N2CCCCC2)ccc1C(=O)O,/,6.2
CCOc1ccc(CCNS(=O)(=O)c2cccc3nsnc23)cc1OCC,-9.5,-5.6
COc1ccccc1N1C(=O)CC(Sc2nccc(C)n2)C1=O (stereo unspecified),60.2*,-11.0
CCO[C@H]1OC(C(=O)N2CCN(C)CC2)=C[C@@H](C)[C@@H]1CCCO,/,-11.5
CC(=O)c1cccc(NC(=O)COc2ccc(S(=O)(=O)N3CCCCC3)cc2)c1,-0.5,-6.3
COc1ccc(OC)c(-n2nnnc2SCC(=O)NCCc2ccccc2)c1,-26.4,/
COc1ccc2nc3oc(C(=O)N4CCC(C(N)=O)CC4)cc3cc2c1,-29.9,33.7*
COc1ccc(Cn2c(C)nc3c(c2=O)c2nc4ccccc4nc2n3Cc2ccco2)cc1,81.3*,/
Cc1cc(C(=O)OCC(=O)NCCC(C)C)c2ccccc2n1,/,9.9
CCOC(=O)c1ccc(N2CSC3=C(C#N)C(c4cccs4)CC(=O)N3C2)cc1 (stereo unspecified),35.5,-12.3
SMILES,RT RNaseH block,RmlC RmlD mix
Cc1cc(C)cc(OCC(=O)Nc2cccc(C(=O)O)c2)c1,/,-12.1
COC(=O)/C=C/c1cc(F)ccc1S(=O)(=O)NC(C)(C)C,/,3.1
CCn1c(SCC(=O)Nc2oc(-c3ccccc3)c(-c3ccccc3)c2C#N)nnc1-c1ccncc1,/,5.5
c1ccc(OCc2nnc3sc(-c4cccs4)nn23)cc1,-20.2,17.6
C=CCN(C(=O)CSc1nc2[nH]ncc2c(=O)n1-c1ccccc1OC)c1ccccc1,17.6,/
Cc1cc(C)n2c(SCC(=O)N3CCN(S(=O)(=O)c4ccc(Cl)cc4)CC3)nnc2n1,69.6*,-19.5
CCCn1cc(NC(=O)c2cc(-c3ccccc3)on2)cn1,/,7.8
COc1ccc(OC)c(N2Cc3cc(C)c(C)cc3C2)c1,62.0*,-4.0
O=C(O)CCCC(=O)Nc1ccc(Br)cc1C(=O)O,3.8,-9.6
COc1nnc(-c2ccc(N3CCCCC3)c(NC(C)=O)c2)c2ccccc12,/,5.6
CCCN(CCC)S(=O)(=O)c1ccc(C(=O)Nc2nnc(CSC)o2)cc1,19.6,-3.4
COc1cc(N)c(Cl)cc1C(=O)N[C@@H]1CCN(CCCOc2ccc(F)cc2)C[C@@H]1OC,/,-12.5
Cc1ccc(-n2c(SCc3cn4ccsc4n3)nc3ccccc3c2=O)cc1,-27.0,7.1
CCCCCCn1c(SCC(C)C)nc2c1c(=O)[nH]c(=O)n2C,7.9,142.5
CC(=O)c1coc2ccc(OCCN3CCCCC3)cc12,0.6,-6.9
O=C(CCN1CCc2ccccc2C1)Nc1ccccc1F,-10.0,-13.0
Cc1ccc(S(=O)(=O)NCCOC(=O)Nc2sc(=S)n(C)c2C)cc1,50.1*,-12.1
CN(C)S(=O)(=O)c1ccc(C(=O)OCC(=O)c2ccc(OC(F)F)cc2OC(F)F)cc1,1.8,-1.2
CCc1ccccc1N1CC(C(=O)O)CC1=O (stereo unspecified),-5.8,7.9
CC(C)(C)N1[C@@H](CC(=O)O)c2cc(C(F)(F)F)ccc2S1(=O)=O,/,5.2
Cc1cccc(NC(=O)CSc2nnc([C@@H](N)Cc3ccccc3)o2)c1C,/,-9.3
Cc1oc2c(O)c(O)ccc2c(=O)c1-c1cnn(-c2ccccc2)c1,34.6,-7.8
CSc1nc(C)cc(C)c1C#N,/,12.2
COC(=O)c1cc(Cl)c(NC(=O)/C=C/c2ccc(Cl)cc2)cc1OC,/,-3.5
O=c1c2cnn(-c3ccccc3Cl)c2ncn1Cc1cccnc1,-9.2,-1.9
